MITF inh: inhibitors of human MITF; 650,000 compounds, 0.91% hits; AID 1259374; AlphaScreen MITF homodimerization, bead proximity signal; inhibition, % at 2.6 µM; in the data active = inhibition above about 50%;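 note: 0% = vehicle wells with protein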
TEAD-YAP block: TEAD-YAP interaction inhibition. HEK-TIYL cells, TEAD-Gal4/YAP UAS-luciferase luminescence. inhibition, % at 9.12 µM. 640,000 compounds, 1.4% hits. AID 1259422; in the data active = inhibition above about 32%;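 note: 0% = median of test compound wells and 100% = reference inhibitor wells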
GPR151 activ: human GPR151 activation; 650,000 compounds, 1% hits; PathHunter beta-arrestin GPR151 cells, luminescence; activation, % at 11.2 µM; in the data active = activation above about 4.9%;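 note: 0% = median of compound wells and 100% = cells with positive control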
Target sequence (Q8TDV0 whole entry, looked up): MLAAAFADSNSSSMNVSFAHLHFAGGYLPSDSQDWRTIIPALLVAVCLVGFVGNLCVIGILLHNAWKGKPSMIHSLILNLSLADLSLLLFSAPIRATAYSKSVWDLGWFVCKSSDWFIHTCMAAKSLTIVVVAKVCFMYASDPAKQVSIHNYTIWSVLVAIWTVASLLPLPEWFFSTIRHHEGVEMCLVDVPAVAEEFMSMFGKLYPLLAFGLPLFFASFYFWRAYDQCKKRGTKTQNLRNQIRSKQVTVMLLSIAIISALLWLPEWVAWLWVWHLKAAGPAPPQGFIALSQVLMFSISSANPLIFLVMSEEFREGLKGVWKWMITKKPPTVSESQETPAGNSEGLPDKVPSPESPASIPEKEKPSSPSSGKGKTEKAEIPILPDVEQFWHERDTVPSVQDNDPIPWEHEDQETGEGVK
FBW7 activator: activators of human E3 ligase FBW7; Q969H0; AlphaScreen FBW7–phospho-cyclin E peptide binding, activator screen; normalized activity (activation), % at 26.1 µM; 650,000 compounds, 0.13% hits; in the data active = normalized activity above about 1.9%;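 note: purified mutant Fbw7 with reduced substrate affinity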
An asterisk follows results filed as active. In the library only some 3.5% were active in any assay of this set; here they are far more common.

SMILES	MITF inh	TEAD-YAP block	GPR151 activ	FBW7 activator
Cc1nc(/N=C(\N)Nc2ccccc2)[nH]c(=O)c1C	12	7	0	2.2*
CCCCC(=O)NC(c1ccco1)c1cc([N+](=O)[O-])c2cccnc2c1O (centres undefined)	10	3	-1	0
COc1ccc(-c2nc3ccccc3c(=O)n2NC(=O)COc2ccc(Cl)cc2Cl)cc1OC	5	7	0	0
C=CCNC(=O)c1ccc(S(=O)(=O)c2ccc(F)cc2)c([N+](=O)[O-])c1	13	34*	1	0
COC(=O)CN1C(=O)S/C(=C/c2cccn2C)C1=O	16	-19	5	0
COCCCNc1nccn2c(-c3cccc(OC(F)(F)F)c3)cnc12	20	40*	1	-1
CN(CCc1nc2ccc(F)cc2[nH]1)C(=O)c1cc(COc2cccc3cnccc23)on1	2	55*	0	0
O=C(N/N=C/c1ccc(O)c(I)c1)c1ccc2c(c1)OCCO2	-12	-15	1	0
CCOC(=O)c1c(N)sc(C(=O)Nc2cccc(OC)c2)c1C	18	52*	-8	0
Cc1ccc(C(=O)N/C(=C/c2ccccc2F)C(=O)Nc2ccc(Cl)cc2)cc1	10	11	1	0
COc1ccc(C2C3=C(CC(C)(C)CC3=O)N(c3ccc(C)c(C)c3)C3=C2C(=O)CC(C)(C)C3)cc1	6	-4	-1	1
CCOc1ccccc1N1CCN(C(=O)c2c(OC)cccc2OC)CC1	8	6	0	0
Cc1cc2nc3ccccc3n2c(N)c1C#N	13	17	2	0
COc1ccc(NC(=O)C(=O)N/N=C/c2ccc(O)c(OC)c2)cc1	-65	14	0	25*
N#CC1(c2nc3ccccc3[nH]2)Cc2ccccc2N2CCCC21 (centres undefined)	24	-12	-1	0
COc1ccc(CCn2c(C)cc(C(=O)CSc3nc(N)cc(=O)[nH]3)c2C)cc1	7	33*	0	0
CC(=O)NCC1CCC2(CCN(Cc3ccc4c(c3)CCCN4C)CC2)O1 (centres undefined)	7	55*	1	0
Cc1ccc(OCc2cc(C(=O)N(C)CCC3CCOCC3)no2)cn1	-1	39*	4	0
CC(C)(C)C(=O)N1CC=C2C(C#N)=C(N)C(C#N)(C#N)C(c3ccsc3)C2C1 (centres undefined)	4	6	1	0
COc1cc(Nc2nc(Nc3ccc4ncccc4c3)nc3c2ncn3-c2ccsc2)cc(OC)c1OC	8	32*	-1	0
COc1ccc(Nc2nc(-c3ccc(C(C)(C)C)cc3)nc3ccccc23)cc1	10	86*	0	0
Fc1ccc(-c2ccc(SCc3cccnc3)nn2)cc1	4	-59	-1	0
CCCn1c(N2CCN(CC(=O)Nc3ccc(C(C)=O)cc3)CC2)nc2ccccc21	3	3	0	0
COc1cccc(/C=C2/SC(N3CCCC3)=NC2=O)c1OC	-10	33*	1	0
CCOC(=O)c1ccc(Nc2ncnc3c2cnn3C)cc1	10	-17	-1	0
SMILES	MITF inh	TEAD-YAP block	GPR151 activ	FBW7 activator
CC(=O)Nc1ccc(Nc2nc(Nc3ccccn3)nc3c2ncn3-c2ccccc2)cc1	-17	56*	2	0
Cn1c(SCCN2CCOCC2)nnc1-c1ccccc1Br	31	0	1	0
CC(C)CCN1CCc2nnc(CCNC(=O)C3CCC3)n2CC1	-14	-3	2	0
CCOc1cc(/C=C2/SC(=S)N(CCCC(=O)O)C2=O)ccc1O	23	73*	-2	0
CCOc1ccc(NC(=O)CSc2nc3ccccc3c(=O)n2NC(=O)c2ccccc2)cc1	-32	2	-2	0
CCOC(=O)N1CCN(c2cc(-c3cncc(-c4ccc(F)cc4)c3)nc(C)n2)CC1	-1	9	0	0
CCN(CC)S(=O)(=O)c1ccc(-c2csc(=Nc3ccc(F)cc3)n2CCCO)cc1	24	39*	1	0
CCN1CCN(c2cc(F)cc(-c3ccnc(Nc4ccc(-n5nc(C)nc5C)cc4)n3)c2)CC1	15	68*	2	1
COCCCNCCOCCOc1cccc(Cl)c1Cl	34	-8	3	0
COc1ccc(C2Nc3ccc(C(=O)c4ccccc4)cc3NC3=C2C(=O)CCC3)cc1 (centres undefined)	5	39*	0	0
Cc1ccc(NC(=O)CN(C)C(=O)CCl)cc1	4	63*	-1	0
COc1cccc(/C=N/NC(=O)c2ccc(Cn3nc(C)cc3C)cc2)c1O	29	53*	0	0
O=C(Cc1ccc(Br)cc1)NCc1cn(-c2ccncc2)nn1	2	-5	-2	-1
OCCN(CCO)CC(O)COc1ccc(C23CC4CC(CC(C4)C2)C3)cc1 (centres undefined)	4	56*	0	0
Cc1nc2sccn2c(=O)c1CCN1CCC(=C(c2ccc(F)cc2)c2ccc(F)cc2)CC1	28	0	0	0
O=C(CCl)N(CC1=CCSC1)c1ccccc1	6	47*	0	0
Cc1ccc(C(=O)COC(=O)c2cc(-c3ccc(C)c(C)c3)nc3ccc(C)cc23)cc1	1	7	0	0
CCOc1ccc(/C=C2\SC(=S)N(CCCC(=O)O)C2=O)cc1	2	79*	-1	0
O=C(NCc1ccc(Cl)cc1)C(=O)Nc1ccccc1F	-5	-25	-1	0
CCn1c(=N)c(C(=O)NC)cc2c(=O)n3cccc(C)c3nc21	20	32*	-1	0
NC(=O)c1ccc(-c2nc(NCCc3ccc(O)cc3)c3ncn(-c4ccsc4)c3n2)cc1	8	43*	-1	0
Cc1c(C#N)c(O)n(CCO)c(=O)c1N=Nc1ccccc1C(=O)O	16	12	-1	0
CC(=O)NC(c1ccc2cccnc2c1O)c1cccc2ccccc12 (centres undefined)	46	82*	0	-2
O=C(Nc1ccc(NC(=O)c2ccc(F)cc2)cc1)c1ccc(F)cc1	-14	18	1	0
Nc1n[nH]c(-c2ccc([N+](=O)[O-])cc2)n1	2	6	1	0
SMILES	MITF inh	TEAD-YAP block	GPR151 activ	FBW7 activator
COc1ccc(C2CC(=O)C3=C(C2)NC(C)=C(C(=O)OCc2ccccc2)C3c2ccc(C)cc2)cc1 (centres undefined)	6	10	2	0
CC(C)c1ccc2c(c1)C1C=CCC1C(c1ccc(S(=O)(=O)N3CCOCC3)cc1)N2 (centres undefined)	10	-2	0	0
CCn1c(=O)c2c(nc3n(CCc4ccccc4)c(C)cn23)n(C)c1=O	2	-3	3	0
Cn1c(=O)c2ncn(CC(=O)N/N=C/c3cc(Br)ccc3O)c2n(C)c1=O	63*	12	-1	-1
O=C(CSc1nc2[nH]ncc2c(=O)n1-c1ccccc1)Nc1ccc2c(c1)OCCO2	7	50*	0	0
Cc1ccc2sc(-c3ccc(NC(=O)C(C)(C)C)cc3)nc2c1	-5	37*	0	0
COC(=O)c1cc(OC)c(OC)cc1NS(=O)(=O)c1ccccc1F	1	5	0	0
C=CCn1c(-c2ccc(C)cc2)csc1=Nc1ccc(NC(C)=O)cc1	27	50*	-1	0
O=C(c1cn(-c2ccccc2)nc1-c1cccs1)N1CCOCC1	-16	-15	1	0

Bioassay records as filed in PubChem.
